Assay results from PubChem BioAssay AID1159580 (chemical genetic matrix, 2015).
Out of some 5,500 compounds screened, about 2,000 (36%) were called active. About 18% were inconclusive and are not listed. Cut-off read from the data, not from the text of the source: active = normalized growth mostly below about 0.91 (no sharp cut-off); inconclusive = no clear call, values can overlap the other calls; inactive = mostly above about 0.92. The list shows a part of the results.

Assay: chemical genetic growth profiling, strain panel (AID 1159580);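 note: tested at 20 µM; growth read once vehicle control cultures reached saturation at 30 °C; 1 = growth at the plate median or of vehicle wells; lower values mean less growth of the strain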
Conditions: growth OD

Measured: normalized growth

CC(C)(C)CC(C)(C)c1ccc(O)c(Cc2ccc(Cl)cc2Cl)c1
inactive: S. cerevisiae deletion strains, locus YJR075W, strain HOC1, active compounds read low 1.01 | S. cerevisiae deletion strains, locus YKL009W, strain mrt4, active compounds read low 1.01 | S. cerevisiae deletion strains, locus YKL068W, active compounds read low 1.02 | S. cerevisiae deletion strains, locus YKL085W, strain MDH1 (second series), active compounds read low 1.01 | S. cerevisiae deletion strains, locus YKL085W, strain MDH1, active compounds read low 1.01 | S. cerevisiae deletion strains, locus YKL160W, strain elf1, active compounds read low 1 | S. cerevisiae deletion strains, locus YKL190W, strain CNB1, active compounds read low 1 | S. cerevisiae deletion strains, locus YKR001C, strain vps1, active compounds read low 1.01 | S. cerevisiae deletion strains, locus YKR026C, strain gcn3, active compounds read low 1.02 | S. cerevisiae deletion strains, locus YKR091W, strain srl3, active compounds read low 1.02 | S. cerevisiae deletion strains, locus YLL001W, strain dnm1, active compounds read low 1.04 | S. cerevisiae deletion strains, locus YLL026W, active compounds read low 1.01 | S. cerevisiae deletion strains, locus YLL041C, strain sdh2, active compounds read low 1.02 | S. cerevisiae deletion strains, locus YLR027C, strain aat2, active compounds read low 1.01 | S. cerevisiae deletion strains, locus YLR039C, strain RIC1, active compounds read low 0.985 | S. cerevisiae deletion strains, locus YLR058C, strain SHM2, active compounds read low 1.01 | S. cerevisiae deletion strains, locus YLR102C, strain apc9, active compounds read low 1.01 | S. cerevisiae deletion strains, locus YLR113W, strain HOG1, active compounds read low 1.03 | S. cerevisiae deletion strains, locus YLR221C, strain rsa3, active compounds read low 0.995 | S. cerevisiae deletion strains, locus YLR258W, strain gsy2, active compounds read low 1.02 | S. cerevisiae deletion strains, locus YLR262C, strain YPT6 (second series), active compounds read low 0.981 | S. cerevisiae deletion strains, locus YLR262C, strain YPT6, active compounds read low 0.974 | S. cerevisiae deletion strains, locus YLR268W, strain sec22, active compounds read low 1.01 | S. cerevisiae deletion strains, locus YLR320W, strain mms22, active compounds read low 1.02 | S. cerevisiae deletion strains, locus YLR330W, strain CHS5, active compounds read low 0.999 | S. cerevisiae deletion strains, locus YLR342W, strain FKS1 (second series), active compounds read low 0.995 | S. cerevisiae deletion strains, locus YLR342W, strain FKS1, active compounds read low 1.01 | S. cerevisiae deletion strains, locus YLR357W, strain rsc2, active compounds read low 1.05 | S. cerevisiae deletion strains, locus YLR370C, strain arc18, active compounds read low 1.03 | S. cerevisiae deletion strains, locus YLR371W, strain rom2, active compounds read low 1.01 | S. cerevisiae deletion strains, locus YLR384C, strain iki3, active compounds read low 1.03 | S. cerevisiae deletion strains, locus YLR418C, strain cdc73, active compounds read low 1.02 | S. cerevisiae deletion strains, locus YML016C, strain PPZ1, active compounds read low 1.01 | S. cerevisiae deletion strains, locus YML032C, strain rad52, active compounds read low 1.02 | S. cerevisiae deletion strains, locus YML120C, strain ndi1, active compounds read low 1 | S. cerevisiae deletion strains, locus YML124C, strain tub3, active compounds read low 1.02 | S. cerevisiae deletion strains, locus YMR058W, strain fet3, active compounds read low 1.01 | S. cerevisiae deletion strains, locus YMR078C, strain ctf18, active compounds read low 1.01 | S. cerevisiae deletion strains, locus YMR125W, strain sto1, active compounds read low 1.02 | S. cerevisiae deletion strains, locus YMR129W, active compounds read low 0.998 | S. cerevisiae deletion strains, locus YMR205C, strain PFK2, active compounds read low 1.01 | S. cerevisiae deletion strains, locus YMR223W, strain ubp8, active compounds read low 1.01 | S. cerevisiae deletion strains, locus YMR231W, strain pep5, active compounds read low 1.03 | S. cerevisiae deletion strains, locus YMR263W, strain SAP30, active compounds read low 0.998 | S. cerevisiae deletion strains, locus YMR307W, strain GAS1, active compounds read low 0.972 | S. cerevisiae deletion strains, locus YNL067W, strain RPL9B, active compounds read low 1.01 | S. cerevisiae deletion strains, locus YNL071W, strain lat1, active compounds read low 1.03 | S. cerevisiae deletion strains, locus YNL128W, strain TEP1, active compounds read low 1.02 | S. cerevisiae deletion strains, locus YNL153C, strain GIM3, active compounds read low 1 | S. cerevisiae deletion strains, locus YNL183C, strain NPR1, active compounds read low 0.973 | S. cerevisiae deletion strains, locus YNL209W, strain ssb2, active compounds read low 1.02 | S. cerevisiae deletion strains, locus YNL233W, strain BNI4, active compounds read low 1.01 | S. cerevisiae deletion strains, locus YNL248C, strain rpa49, active compounds read low 1.01 | S. cerevisiae deletion strains, locus YNL250W, strain rad50, active compounds read low 1.02 | S. cerevisiae deletion strains, locus YNL271C, strain bni1, active compounds read low 1.02 | S. cerevisiae deletion strains, locus YNL298W, strain CLA4, active compounds read low 1.03 | S. cerevisiae deletion strains, locus YNL307C, strain MCK1, active compounds read low 1.02 | S. cerevisiae deletion strains, locus YNL322C, strain KRE1 (second series), active compounds read low 1.02 | S. cerevisiae deletion strains, locus YNR049C, strain mso1, active compounds read low 1.02 | S. cerevisiae deletion strains, locus YNR052C, strain pop2, active compounds read low 1.01 | S. cerevisiae deletion strains, locus YOL006C, strain TOP1, active compounds read low 0.836 | S. cerevisiae deletion strains, locus YOL012C, strain htz1 0.945 | S. cerevisiae deletion strains, locus YOL147C, strain pex11, active compounds read low 1.02 | S. cerevisiae deletion strains, locus YOR001W, strain rrp6, active compounds read low 1.01 | S. cerevisiae deletion strains, locus YOR061W, strain CKA2, active compounds read low 1.01 | S. cerevisiae deletion strains, locus YOR069W, strain VPS5, active compounds read low 1.01 | S. cerevisiae deletion strains, locus YOR070C, strain gyp1, active compounds read low 1.01 | S. cerevisiae deletion strains, locus YOR080W, strain dia2, active compounds read low 1.03 | S. cerevisiae deletion strains, locus YOR083W, strain WHI5, active compounds read low 0.989 | S. cerevisiae deletion strains, locus YOR106W, strain vam3, active compounds read low 0.988 | S. cerevisiae deletion strains, locus YOR136W, strain idh2, active compounds read low 1.02 | S. cerevisiae deletion strains, locus YOR144C, strain elg1, active compounds read low 1.01 | S. cerevisiae deletion strains, locus YOR184W, strain ser1, active compounds read low 1.01 | S. cerevisiae deletion strains, locus YOR231W, strain MKK1, active compounds read low 1.03 | S. cerevisiae deletion strains, locus YOR265W, strain rbl2, active compounds read low 1.01 | S. cerevisiae deletion strains, locus YOR290C, strain snf2, active compounds read low 1.02 | S. cerevisiae deletion strains, locus YOR316C, strain cot1, active compounds read low 1.01 | S. cerevisiae deletion strains, locus YPL051W, strain arl3, active compounds read low 1 | S. cerevisiae deletion strains, locus YPL078C, strain atp4, active compounds read low 1.02 | S. cerevisiae deletion strains, locus YPL106C, strain sse1, active compounds read low 1.04 | S. cerevisiae deletion strains, locus YPL240C, strain hsp82, active compounds read low 1 | S. cerevisiae deletion strains, locus YPL241C, strain CIN2, active compounds read low 1 | S. cerevisiae deletion strains, locus YPL256C, strain CLN2, active compounds read low 1.04 | S. cerevisiae deletion strains, locus YPR119W, strain clb2, active compounds read low 1.01 | S. cerevisiae deletion strains, locus YPR141C, strain kar3, active compounds read low 1.01 | S. cerevisiae deletion strains, locus YPR163C, strain tif3, active compounds read low 1.02 | S. cerevisiae deletion strains, locus YPR167C, strain met16, active compounds read low 1.02 | S. cerevisiae deletion strains, strain wtn01, active compounds read low 1.01 | S. cerevisiae strains, strain wild type, active compounds read low 1
active: S. cerevisiae deletion strains, locus YOR270C, strain vph1, active compounds read low 0.766
